# From article PMC4552634, “A New Set of Chemical Starting Points with Plasmodium falciparum Transmission-Blocking Potential for Antimalarial Drug Discovery” (PLoS ONE, 2015)
# Screen size: about 13,000 compounds; about 3,200 (25%) showed an effect of 50% or more. The list shows a part of the results.
# System: P. falciparum stage V gametocytes
# Parameters: BacTiter-Glo ATP luminescence viability of purified stage V gametocytes in 384-well plates, per cent inhibition versus DMSO
# Details: 48 h, 5 µM; inhibitor
row,SMILES,% Inhibition
1,CN1CCN(c2cccc(-c3nnc(-c4ccc(OCC(=O)NCc5cccc(C(F)(F)F)c5)c([N+](=O)[O-])c4)o3)c2)CC1 [TCMDC-134941],-68.92%
2,CCN(CC)CCOc1ccc(N(Cc2ccc(C(C)(C)C)cc2)C(=O)c2ccc(Cc3ccccc3)cc2)cc1OC [TCMDC-140667],103.5%
3,Cc1ccc(NC(=O)c2cccc(C#N)c2)cc1-c1ccc(C(=O)Nc2ccncc2)cc1 [TCMDC-133697],-8.671%
4,COCCCC1C(=O)OC2CCCC21 (stereo not drawn) [TCMDC-131981],9.495%
5,CN(C)CCNc1cc(-c2ccc3ccccc3c2)nc2ccccc12 [TCMDC-124260],3.28%
6,O=C(Nc1ccc(OC(F)(F)F)cc1)Nc1ccc([N+](=O)[O-])cc1 [TCMDC-123714],-87.78%
7,CC(=O)Nc1ccc(CN2CCC(N(C)c3cc(NC(=O)c4cccs4)ccn3)CC2)cc1 [TCMDC-134971],-6.674%
8,CCN(c1ccccc1)S(=O)(=O)c1ccc(NC(=O)c2cc(-c3cc(C)ccc3O)n[nH]2)cc1 [TCMDC-124308],51.8%
9,CC(C)C(C(=O)Nc1ccc2c(c1)OCO2)c1ccc(Cl)cc1 (stereo not drawn) [TCMDC-125398],78.19%
10,CCCCN(CCCC)Cc1cc(N(C)c2ccc([N+](=O)[O-])cn2)ccc1O [TCMDC-137484],-6.258%
11,Nc1nccc2ccc(-c3ccnc(NCc4cccnc4)n3)cc12 [TCMDC-136735],-3.627%
12,Cc1cc(=O)c2cc(Oc3ccc(OC(F)(F)F)cc3)ccc2[nH]1 [TCMDC-138906],0.2157%
13,CN(C)CCCOc1cccc(CCNCc2cccc(Oc3ccc(Cl)cc3)c2)c1 [TCMDC-140091],58.44%
14,O=C(/C=C/c1ccc(Cl)c(Cl)c1)NC1CCC(N2CCC(c3c[nH]c4ccccc34)CC2)CC1 (stereo not drawn) [TCMDC-139778],-27.83%
15,CC(=O)Nc1nc(C(=O)Nc2cccc(-c3ccc4c(cnn4CC4CC4)c3)c2)cs1 [TCMDC-133147],49.64%
16,CCc1c(CCNCCc2cccc(CCNCCc3ccc(OC)c(OC)c3CC)c2)ccc(OC)c1OC [TCMDC-132056],108.6%
17,CCOc1cc(C)ccc1N1CCN(CCN2CCC(NC(=O)c3ccc(-c4ccc(C#N)cc4)cc3)CC2)CC1 [TCMDC-138866],88.4%
18,O=C(Nc1cccc(CN2CCN(Cc3ccc(O)cc3)CC2)c1)c1cc2ccccc2s1 [TCMDC-134624],6.138%
19,CC(=O)Nc1ccc(C(=O)Nc2cccc(-c3ccc(-c4nc5c(C)cccc5[nH]4)cc3)c2)cn1 [TCMDC-136823],57.24%
20,Cc1ccc(O)cc1Nc1ccnc2cc(-c3ccccn3)ccc12 [TCMDC-138201],17.09%
21,COc1ccc(CNCc2ccc(F)cc2)cc1-c1ccc(S(=O)(=O)NCCN2CCCC2)cc1 [TCMDC-132294],108.8%

row,SMILES,% Inhibition
1,CCCCC([C@@H](Cc1ccc2ccccc2c1)C(=O)N[C@H](C(=O)NC)C(C)(C)C)N(O)C=O (stereo partly drawn) [TCMDC-140405],29.38%
2,Cc1ccc(-c2cc(C(=O)Nc3ccc(S(=O)(=O)N4CCCCC4C)cc3)[nH]n2)c(O)c1 (stereo not drawn) [TCMDC-124908],-44.76%
3,CCN(CC)CCCNc1cc[n+]([O-])c2cc3ccccc3cc12 [TCMDC-124146],-26.87%
4,O=C(NCc1cccc(F)c1)Nc1ccc(-c2cccc(-c3nc4ccccc4[nH]3)c2)cc1 [TCMDC-133297],6.044%
5,Cc1nc(N)nc(N)c1-c1ccc(Br)cc1 [TCMDC-137374],-63.84%
6,COc1cccc2cc(C(=O)N[C@@H](CC(C)C)C(=O)N[C@H](/C=N/NC(=O)c3ccccc3)Cc3cnc[nH]3)oc12 [TCMDC-135820],40.86%
7,O=C(Nc1cccc(CN2CCN(Cc3ccc(O)cc3)CC2)c1)c1cccc(C(F)(F)F)c1 [TCMDC-141885],-19.52%
8,CS(=O)(=O)Nc1ccc2[nH]cc(C3CCN(CCCCCNC(=O)/C=C/c4ccc(Cl)c(Cl)c4)CC3)c2c1 [TCMDC-139325],-23.44%
9,CC(C)(CNCc1ccc(F)c(F)c1)c1nc(-c2ccc(Cl)c(O)c2)c(-c2ccncc2)[nH]1 [TCMDC-140672],-67.6%
10,O=C(NCc1ccccc1)Nc1cccc(-c2cccc(-c3nc4ccc(C(F)(F)F)cc4[nH]3)c2)c1 [TCMDC-133161],-23.46%
11,Cc1cc(C(F)(F)F)cc(-n2ncc(-c3ccc(C(=O)NCCNCc4ccccc4)cc3)c2N)n1 [TCMDC-136659],-53.07%
12,COCCN1CCC(N(CC2(O)CCN(c3ccc(C(F)(F)F)cc3)CC2)C(=O)Cn2c(SCc3cccc(F)c3F)cc(=O)c3ccccc32)CC1 [TCMDC-141629],101.7%
13,Oc1ccc2nc(NCCCc3ccccc3)nc(NCCCc3ccccc3)c2c1 [TCMDC-138382],90.22%
14,COc1cc(F)c2ncc(F)c([C@@H](O)CN3CCC(NCc4cc5c(cn4)OCCO5)CC3)c2c1 [TCMDC-135378],-21.41%
15,COC(=O)c1cc2cccc(NC[C@@H](C)NC[C@H](O)c3cccc(Cl)c3)c2[nH]1 [TCMDC-137770],45%
16,Cc1cc(-c2cc(-c3ccc(OCCN(C)C)cc3)[nH]c2-c2ccc3c(c2)CCC3=NO)ccn1 [TCMDC-141302],25.92%
17,Nc1ncc(-c2ccc3ncccc3c2)c(N)n1 [TCMDC-133421],0.5405%
18,CC(C)CN(c1nc(C(=O)NNC(=O)[C@H](CC2CC2)NC(=O)c2cc3cc(OCCN4CCCCC4)ccc3o2)cs1)C1CC1 [TCMDC-139232],55.6%
19,CCNC(C)(C)CN(Cc1ccc(-c2ccc(C(F)(F)F)cc2)cc1)C(=O)Cn1c(CCc2cccc(F)c2F)nc(=O)c2ccccc21 [TCMDC-141047],102.8%
20,O=C(NC1CCC(CN2CCC(c3c[nH]c4ccccc34)CC2)CC1)[C@H]1Cc2ccccc2CN1 (stereo partly drawn) [TCMDC-140311],105%
21,CC(C)(C)C/C=C\c1ccc(C(=O)NCC2CC2)cc1 [TCMDC-138516],17.43%
